Laboratory results: PubChem BioAssay AID651780 (The Scripps Research Institute Molecular Screening Center, 2012)
The whole screen tested about 2,400 compounds, of which about 1,800 (75%) were called active. No stated cut-off is given here; in the data, active means inhibition above about 22%; inactive means the rest. The set was probably picked from earlier hits. Not all results are given here.

Assay: calcium response inhibition in counter-screen line – cell-based, fluorescence, counter-screen for hTAAR1 antagonist project (AID 651780);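 further: CHO-Ga16 host cells stimulated with ATP at an EC80 level; 0% = agonist EC80 plus vehicle and 100% = vehicle without agonist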
Conditions: counterscreen cell line, antagonist mode, at 3 µM, active compounds read high

| Compound | inhibition |
| --- | --- |
| CSc1nc(-c2ccccc2)nc(C(Cl)Cl)n1 | -4.34% (inactive) |
| CCOc1ccc(NC(=O)N2CC=C(n3c(=O)[nH]c4ccccc43)CC2)cc1 | 19.3% (inactive) |
| Cc1cccc(C)c1NC(=O)CNC(=O)C1CCCC1 | 5.58% (inactive) |
| COc1ccc(CC(=O)Nc2c(C(N)=O)oc3ccccc23)cc1 | 22.3% (active) |
| COc1ccc(-c2cc(C(=O)N(C)Cc3ccccc3)c3ccccc3n2)cc1 | 27.7% (active) |
| C[C@H](NC(=O)c1nc[nH]c1C(=O)NCC(=O)OC(C)(C)C)C(=O)OCc1ccccc1 | 23.6% (active) |
| C/C(=N\Nc1ncc(Cl)cc1Cl)c1ccc(S(=O)(=O)NCc2ccco2)cc1 | 28.7% (active) |
| COc1ccc(OC)c2[nH]c(=O)c(CCNC(=O)C(=O)c3c[nH]c4ccccc34)cc12 | 26.8% (active) |
| Oc1ccc(/C=N/Nc2nc(-c3ccccc3F)nc3ccccc23)c(O)c1 | 38.2% (active) |
| COc1ccc(S(=O)(=O)N2CCCC(C(=O)Nc3ccc(NC(=O)c4ccccn4)cc3)C2)cc1 (stereo not given) | 29.2% (active) |
| O=S(=O)(c1cccs1)N1CCCc2nc(-c3ccc(Br)cc3)ccc21 | 33.3% (active) |
| Cc1nn(-c2ccccc2)c(C)c1NC(=O)COC(=O)c1cc(Cl)ccc1O | 32.8% (active) |
| Cc1ccc(C)c(N2CCN(C(=O)CCCCCn3c(=S)[nH]c4ccc(N5CCOCC5)cc4c3=O)CC2)c1 | 44.4% (active) |
| COc1ccc(N(CC(=O)N/N=C/c2cccs2)S(=O)(=O)c2ccc(OC)c(OC)c2)cc1 | 25.2% (active) |
| COc1ccc(NC(=O)C2CCCN(S(=O)(=O)c3cccc4cccnc34)C2)cc1OC (stereo not given) | 29.3% (active) |
| Cc1ccccc1OCC(=O)Nc1ccc(N2CCN(C(=O)C(C)C)CC2)c(Cl)c1 | 43.2% (active) |
| CC/C(=N/Nc1ccccc1)c1cnnc(SC)n1 | 16.8% (inactive) |
| O=C(CN1CCCSc2ccccc21)N1CCN(S(=O)(=O)c2cccc(F)c2)CC1 | 19.4% (inactive) |
| CN(c1ccccc1)S(=O)(=O)c1cc(C(=O)Nc2nc3ccccc3[nH]2)ccc1Cl | 39.7% (active) |
| Oc1ccccc1N1CCN(c2ncnc3sc(-c4ccccc4)cc23)CC1 | 30.2% (active) |
| O=C(O)c1ccc(NC(=O)c2cn(-c3ccccc3)nc2-c2ccc(Cl)cc2)cc1 | 36.1% (active) |
| COc1cc(OC)cc(C(=O)OCC(=O)Nc2sccc2C(N)=O)c1 | 27.8% (active) |
| CC(C)(C)OC(=O)NCCCCCNC(=O)c1nc[nH]c1C(=O)NCc1ccccc1 | 22% (active) |
| O=C(COC(=O)CCCSc1nc2ccccc2[nH]1)Nc1ccc(Oc2ccccc2)cc1 | 39.8% (active) |
| N#Cc1cccc(NC(=O)COC(=O)c2ccccc2C(=O)c2ccc(Cl)c([N+](=O)[O-])c2)c1 | 36.1% (active) |
